An excerpt weighted towards active compounds, which were near 7.6% of everything screened.
SW480 rerep – inducers of DNA re-replication in SW480 colon cancer cells. 340,000 tested, 1.8% active. Potency, µM (series often up to 46.1 µM), for the others: at the highest dose re-replication activation, actives largely listed as activators. SW480 DNA re-replication, Hoechst DNA content imaging, 48 h; note: potency is the fitted concentration of half-maximal effect; % of control where 0% means no effect; nearly all actives have a fitted effect of over 55% in size
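DNA re-replication was detected as more nuclei of elevated Hoechst intensity after 48 hr exposure to compound (23 nL pinned per well of 250 cells).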
KCNH2 WT inh – blocks the wildtype human KCNH2 potassium channel; 340,000 tested, 0.37% active; Q12809; U2OS, BacMam KCNH2, thallium flux FluxOr; active compounds read low; AID 720551; activity change, % at 1.84 µM;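 active = maximum activity change below -70%; inconclusive = maximum activity change between -70% and -50%; inactive = maximum activity change above -50%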; note: % is set by controls: 0 for no effect and ±100 for the full control effect
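U2OS cells transduced with wild-type KCNH2 virus are loaded with FluxOr dye for 45 min, and thallium flux is measured in kinetic reads before and after stimulation buffer. Rate constants are normalized to DMSO controls.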
MCF10A rereplic – inducers of DNA re-replication in MCF 10A breast cells | MCF 10A DNA re-replication, Hoechst nuclear intensity, 48 h | Potency, µM (titrated, usually from 46.1 µM), for inactives: top-dose activity, positive = re-replication, usual class: activators | 350,000 tested, 2.9% active | AID 624296; note: potency is the fitted concentration of half-maximal effect; % of control where 0% means no effect; nearly all actives have a fitted effect of over 50% in size
KCNH2 3.1 block – KCNH2 3.1 (human) potassium channel inhibition. U2OS KCNH2 3.1, thallium flux FluxOr; active compounds read low. 340,000 tested, 0.95% active. activity change, % (tested at about 1.8 µM);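 active = maximum activity change below -70%; inconclusive = maximum activity change from -70% to -50%; inactive = maximum activity change above -50%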;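 note: thallium influx rate constant from kinetic fluorescence after stimulation buffer; % is set by controls: 0 for no effect and ±100 for the full control effect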
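Thallium flux read-out: FluxOr dye with Red40 quencher in HBSS/HEPES, 45 min at RT. Rate constants from kinetic reads were normalized to positive and negative DMSO controls. Cells: U2OS virally expressing the 3.1 isoform.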
KB-3-1 tox – KB-3-1 parental cell cytotoxicity | KB-3-1 viability, CellTiter-Glo ATP luminescence, 72 h | Potency, µM (highest dose often 46.1 µM), most hits filed as cytotoxic | 400,000 tested, 1.4% active; note: potency is the fitted concentration of half-maximal effect; % is set by controls: 0 for no effect and ±100 for the full control effect; nearly all actives have a fitted effect of over 60% in size
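Screening of KB-3-1 cells (DMEM, 10% FBS, phenol-red free) ran from lowest to highest compound concentration; after 72 h at 37 °C viability was read luminescently and curves fitted.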
KB-V1 MDR tox – kills drug-selected multidrug resistant KB-V1 cells. KB-V1 MDR cells viability, CellTiter-Glo, 72 h. Potency, µM (doses to about 46.1 µM), hits mostly cytotoxic. 400,000 tested, 3.4% active. AID 1347076; note: potency is the fitted concentration of half-maximal effect; % is set by controls: 0 for no effect and ±100 for the full control effect; nearly all actives have a fitted effect of over 60% in size
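Following 72 h at 37 degrees C with compound, KB-V1 cell viability was read by CellTiter-Glo luminescence, medium being phenol-red-free DMEM plus 10% FBS; concentration-response parameters came from normalized, curve-fitted qHTS data.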
* hit, by the source's call; i = inactive; ? = inconclusive; / = not tested or not shown; [ ] = remark or other dose. Unless noted, calls come from the whole dose curve; as a rule, active = well fitted curve in the direction sought with a large enough effect; inconclusive = small, poorly fitted or top-dose-only effect, or another doubt; inactive = no such curve, though single readings can be large; an effect the other way counts as inactive or inconclusive.

SMILES	SW480 rerep	KCNH2 WT inh	MCF10A rereplic	KCNH2 3.1 block	KB-3-1 tox	KB-V1 MDR tox
COc1cc(CC(=O)Nc2cccc(S(=O)(=O)N(C)c3ccccc3)c2)cc(OC)c1OC	-1.1%	-3.2	9.2%	4.6	?	i
CCCC[C@H]1COCCS(=O)(=O)N1Cc1ccc(C)cc1	-5.0%	-11.5	-0.9%	-2.2	16.4µM*	16.4µM*
O=C1C(N2CCOCC2)=Cc2cccc3cccc1c23	/	4.4	/	4.8	i	16.4µM*
COc1ccc(C)cc1NC(=O)C1CCN(S(=O)(=O)c2ccc3c(c2)CCCN3C(C)=O)CC1	/	/	/	/	i	i
COC(=O)C1C(OC)=CC(=O)C2CCCCC21 (stereo not drawn)	-4.9%	-10.1	11.8%	10.7	i	i
Cc1ccc(OCCCCN2CCc3ccccc3C2)cc1	-1.5%	24.9	14.6µM*	-30.8	?	i
COc1ccccc1N1CCN(/N=C/c2ccc(O)c(O)c2)CC1	13µM*	6.9	17.4%	5.9	i	i
C[C@H](NC(=O)c1[nH]cnc1C(=O)Nc1ccccc1)c1ccccc1	2.6%[9.22 µM]	-9.4	?	1.3	?	i
CCN(C(=O)COC(=O)CCOc1ccccc1C)c1c(N)n(Cc2ccccc2)c(=O)[nH]c1=O	-14.5%	-6.2	-4.2%	10.2	i	i
N#CC(CCc1ccccc1[N+](=O)[O-])(CCc1ccccc1[N+](=O)[O-])C(N)=O	5.0%	?	1.1%	-121.0*	i	i
Cc1nonc1C1CCCN1Cc1nc(-c2ccccc2Cl)oc1C (stereo not drawn)	4.4%	3.0	17.3%	-94.1*	i	i
COc1cccc(/C=N/n2c(N)c(S(=O)(=O)c3cccs3)c3nc4ccccc4nc32)c1	3.0%	-2.4	16.7%	-4.8	i	i
Cc1noc(C)c1S(=O)(=O)N1CCN(c2ccccc2)CC1	3.0%	-0.1	-2.7%	9.1	i	i
CC(=O)c1cccc(N(C(=O)c2ccco2)C(C(=O)NC2CCCC2)c2ccncc2)c1 (stereo not drawn)	-4.3%	-114.8*	4.5%	-9.4	i	i
Cn1nc(C(=O)NNC(=O)COc2ccccc2)c2ccccc2c1=O	0.2%	19.6	5.4%	7.4	i	i
COc1ccc(C)cc1NC(=O)C/C(C)=N/NC(=O)Cc1cccc2ccccc12	2.3%	1.9	13.9%	-12.9	i	i
Cc1nc(NC(=O)CSc2ccc(-c3nc4ccccc4[nH]3)cn2)sc1C	4.7%	-0.9	18.4µM*	-3.1	i	i
CCOC(=O)c1cc(C#N)c(C)nc1N(CC)CC	?	6.6	?	13.6	i	i
O=C(NCc1ccccc1Cl)c1cnc(N2CCCCC2)c2ccccc12	/	/	/	/	i	i
CS(=O)(=O)N(CC(=O)NC1CCCCC1)Cc1ccc(Cl)cc1	0.2%	-1.0	-2.2%	11.6	i	i
COc1ccc(N2CCN(CCCn3ccc(NC(=O)OCc4ccccc4)nc3=O)CC2)cc1	/	5.6	/	?	i	i
Oc1ccc2[nH]ccc2c1	8.2µM*	-3.5	17.0%	8.1	i	i
O=C(Nc1ccc(N2CCCC2)c(Cl)c1)c1ccc2c(c1)OCCO2	0.9%	-5.7	11.2%	8.8	?	i
O=C(NCc1nnc(SCC(=O)N2CCCc3ccccc32)n1-c1ccccc1)c1cccc2ccccc12	11.0%	5.6	17.6%	3.2	?	16.4µM*
O=C(COC(=O)c1ccc(NS(=O)(=O)c2cccs2)cc1O)NCc1ccccc1	7.31µM*	0.4	2.31µM*	-1.2	5.8µM*	13µM*
SMILES	SW480 rerep	KCNH2 WT inh	MCF10A rereplic	KCNH2 3.1 block	KB-3-1 tox	KB-V1 MDR tox
COc1ccccc1-c1cnc(C(O)c2cc(Cl)cc(Cl)c2)[nH]1 (stereo not drawn)	/	/	/	/	i	i
CCCCNC(=O)c1ccc(-c2nc(CS(=O)(=O)c3ccc(C)cc3)c(C)o2)cc1	/	/	/	/	i	i
Cc1cc(-c2ccc(C(C)C)c(S(=O)(=O)N3CCN(c4ccccn4)CC3)c2)on1	?	7.7	4.11µM*	-18.2	?	?
Cn1ncc(Cl)c1C(=O)NNC(=O)Nc1cccc2ccccc12	8.1%	-1.3	2.7%	1.4	i	i
CCOCCc1nnc(N)s1	14.6µM*	17.5	8.2µM*	14.3	i	i
c1ccc(C(c2ccccc2)N2CCN(c3nc4ccccc4n4cnnc34)CC2)cc1	2.2%	-12.9	7.31µM*	-6.6	23.1µM*	9.2µM*
O=C(Cc1ccc(Cl)cc1)Nc1cccc(-c2nnc(-c3ccco3)o2)c1	-4.3%	-8.0	14.4%	-22.2	?	0.581µM*
C/C(=N\O)c1ccc2c3ccccc3n(C)c2c1	0.4%	12.6	-0.7%	-5.1	2.59µM*	?
CN1CCN(C(=O)c2ccc(Cl)c(S(=O)(=O)N3CCCCC3)c2)CC1	3.9%	1.1	-1.8%	9.6	i	14.6µM*
CC(NC(=O)C1CCCC1)c1ccccc1 (stereo not drawn)	-7.7%	10.5	-2.9%	1.7	i	i
O=C(NCCOc1cccc(Cl)c1Cl)c1cc(-n2cnnc2)ccc1Cl	-6.6%	13.5	20.0%	12.2	i	i
Clc1ccccc1-c1nnc2sc(-c3ccc4c(c3)OCO4)nn12	6.51µM*	-6.7	?	-7.6	20.6µM*	8.2µM*
Cn1cnnc1SCC(=O)Nc1cc(S(=O)(=O)N2CCCCC2)ccc1Cl	-15.2%	-5.3	1.9%	-6.8	i	i
Cc1nn(C)cc1C(=O)Nc1cc(Oc2ccc(Cl)cc2)cc([N+](=O)[O-])c1	21.9%	-11.2	97.4%	0.8	20.6µM*	?
CCSC(=S)c1c(C)[nH]n(-c2ccccc2)c1=O	-10.4%	-0.4	-1.2%	8.9	?	i
CCN(C(=O)c1ccc(NC(C)=O)cc1)c1ccccc1C	0.8%	3.8	2.0%	3.3	i	i
CCOC(=O)NC(=O)c1cn(N(C)c2ncc(C(F)(F)F)cc2Cl)c(=O)[nH]c1=O	-73.5%	-2.5	?	12.3	i	i
COc1cc2c(cc1OC)/C(=C/c1ccc(Br)cc1)C(=O)OC2	?	10.9	?	-20.3	20.6µM*	?
N#Cc1c(N)nc2c(c1-c1ccc(Br)s1)CCCC2	-40.1%	3.5	-5.1%	15.9	?	i
